PKM2 act: activators of human pyruvate kinase M2; P14618; purified PKM2, Kinase-Glo ATP luminescence, activation; response scale: 0% is enzyme alone, no compound; Potency, µM (doses to about 57.5 µM), inactives show at the highest dose activation, most hits filed as activators; actives 0.34% (n = 260,000); note: potency is the fitted concentration of half-maximal effect; % is set by controls: 0 for no effect and ±100 for the full control effect; nearly all actives have a fitted effect of over 55% in size
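Purified hPK-M2 (>95% pure) converted ADP (0.1 mM final) to ATP with 0.5 mM PEP in 50 mM imidazole pH7.2, KCl, MgCl2, Tween 20, BSA; 1 h at room temperature. ATP detected by Kinase-Glo luminescence.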
Apoferritin bind: candidate novel general anesthetic via apoferritin binding. AID 485281. Potency, µM (highest dose often 77.5 µM), without a hit: at the highest dose activity change, negative = displacement, hits mostly inhibitors. apoferritin/1-aminoanthracene competitive binding, fluorescence. actives 0.074% (n = 350,000). P02791; note: potency is the fitted concentration of half-maximal effect; % is set by controls: 0 for no effect and ±100 for the full control effect; nearly all actives have a fitted effect of over 20% in size
Target sequence (P02791 2-175 limits assumed): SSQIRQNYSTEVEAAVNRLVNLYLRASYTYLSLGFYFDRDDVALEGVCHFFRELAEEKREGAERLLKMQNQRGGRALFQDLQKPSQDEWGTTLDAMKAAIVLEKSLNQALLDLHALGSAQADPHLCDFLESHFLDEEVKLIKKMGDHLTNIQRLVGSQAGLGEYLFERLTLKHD
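Horse-spleen apoferritin (10 uM) was mixed with 50% saturated 1-aminoanthracene in PBS, exposed to compounds for 10 min at room temperature, and read for fluorescence (ex 380 nm, em 535 nm). Competitive displacement was fitted with a four-parameter Hill equation.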
TrxR1 inh: blocks rat thioredoxin reductase 1; recombinant rTrxR1, NADPH fluorescence consumption, selenite substrate; actives 1% (n = 390,000); Potency, µM (top dose mostly 114 µM), for inactives: top-dose activity change, negative = inhibition, actives largely listed as inhibitors; O89049; AID 588453; note: potency is the fitted concentration of half-maximal effect; % is set by controls: 0 for no effect and ±100 for the full control effect; nearly all actives have a fitted effect of over 65% in size
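Rat TrxR1 (90 nM in the dispensed reagent) was pre-reduced with 400 uM NADPH for 5 min at room temperature, then incubated with compound for 15 min. After 400 uM selenite was added, NADPH fluorescence (Ex 340/Em 450 nm) was followed for 8 min.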
TrxR1 substrate: substrates of rat thioredoxin reductase 1; purified TrxR1 substrate turnover, NADPH consumption readout; Potency, µM (top dose mostly 114 µM), inactives show at the highest dose activity change, negative = substrate turnover; actives 0.01% (n = 390,000); note: potency is the fitted concentration of half-maximal effect; % is set by controls: 0 for no effect and ±100 for the full control effect; nearly all actives have a fitted effect of over 50% in size
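Rat TrxR1, dispensed at 90 nM, was prereduced with 400 uM NADPH (final) for 5 min at ~22 deg C, then incubated with compound 15 min before 400 uM selenite. A first-read NADPH fluorescence drop versus no-compound background flagged substrates.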
GALK inhibitor: inhibitors of human galactokinase; Purified GALK, Kinase-Glo residual ATP luminescence; actives 0.007% (n = 270,000); P51570; Potency, µM (series often up to 57.5 µM), for inactives: top-dose activity change, negative = inhibition, actives largely listed as inhibitors; note: potency is the fitted concentration of half-maximal effect; % is set by controls: 0 for no effect and ±100 for the full control effect
Target sequence (P51570 whole entry, looked up): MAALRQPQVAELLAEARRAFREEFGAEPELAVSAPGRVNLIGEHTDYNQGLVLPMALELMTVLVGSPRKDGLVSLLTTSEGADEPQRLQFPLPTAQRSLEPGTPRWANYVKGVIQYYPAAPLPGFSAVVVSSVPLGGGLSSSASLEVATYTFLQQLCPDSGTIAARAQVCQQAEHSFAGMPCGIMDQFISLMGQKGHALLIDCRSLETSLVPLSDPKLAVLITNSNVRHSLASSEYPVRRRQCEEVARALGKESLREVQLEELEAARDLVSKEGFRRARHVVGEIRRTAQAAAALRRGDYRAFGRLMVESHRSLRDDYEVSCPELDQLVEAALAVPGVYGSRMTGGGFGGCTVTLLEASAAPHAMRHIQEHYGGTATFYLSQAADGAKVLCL
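Quantitative HTS: GALK 5 nM, ATP 35 uM, galactose 100 uM, 1 h room temperature, then luciferase-based ATP detection.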
IDH1 R132H inh: human IDH1 R132H inhibition; O75874; IDH1-R132H enzyme, NADPH consumption, diaphorase/resazurin fluorescence; Potency, µM (series often up to 76.6 µM), for the others: at the top dose activity change, negative = inhibition, hits mostly inhibitors; actives 0.093% (n = 390,000); AID 602179; note: potency is the fitted concentration of half-maximal effect; % is set by controls: 0 for no effect and ±100 for the full control effect; nearly all actives have a fitted effect of over 65% in size
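IDH1-R132H (0.5 ug/mL dispensed) in pH 7.5 Tris buffer was preincubated 30 min with compound, then given a substrate mix of 0.016 mM NADPH and 2 mM alpha-KG for 80 min at room temperature; remaining NADPH was read by diaphorase/resazurin fluorescence.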
IDH1 autofl: counter-screen for mutant IDH1 inhibitors: fluorescence interference | shares compounds with IDH1 R132H inh | Resorufin detection reagent fluorescence interference, cell-free | inhibition of signal, % at 51.2 µM | 750 tested, under 10 active | AID 623980;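 note: 0% = wells with normal resorufin and full inhibition = wells lacking resorufin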
IDH1 WT: selectivity of mutant IDH1 inhibitors: human wild-type IDH1; actives 9% (n = 750); WT IDH1 enzyme, NADPH diaphorase/resazurin fluorescence; shares compounds with IDH1 R132H inh; Potency, µM (titrated, usually from 115 µM), for the others: at the highest dose activity change, negative = inhibition, hits mostly inhibitors; AID 623995;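 note: potency is the fitted concentration of half-maximal effect; 0% = full WT IDH1 enzyme control and full inhibition = no enzyme wells; nearly all actives have a fitted effect of over 55% in size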
IDH1 R132H conf: mutant IDH1 (human) inhibition, confirmed; shares compounds with IDH1 R132H inh; IDH1 R132H enzyme, NADPH diaphorase/resazurin fluorescence; Potency, µM (top dose mostly 76.6 µM), without a hit: at the top dose activity change, negative = inhibition, actives largely listed as inhibitors; actives 83% (n = 750); note: potency is the fitted concentration of half-maximal effect; nearly all actives have a fitted effect of over 50% in size
* = called active by the depositor; ? = inconclusive; · = not tested or not shown; [ ] = remark or other dose. Shown are actives, neighbours in structure and some others; about 1.3% of the full set was active somewhere. Calls come from the whole dose curve; as a rule, active = well fitted curve in the direction sought with a large enough effect; inconclusive = small, poorly fitted or top-dose-only effect, or another doubt; inactive = no such curve, though single readings can be large; an effect the other way counts as inactive or inconclusive.

SMILES | PKM2 act | Apoferritin bind | TrxR1 inh | TrxR1 substrate | GALK inhibitor | IDH1 R132H inh | IDH1 autofl | IDH1 WT | IDH1 R132H conf
COc1ccc(NC(=O)CCS(=O)(=O)c2cc3c(cc2C)NC(=O)CO3)cc1Cl | · | 110% | 14% | -1% | · | 6% | · | · | ·
CN(C)c1ccc(/C=C/c2c(F)cnc3ccccc23)cc1 | · | · | 3% | -1% | · | · | · | · | ·
Cc1ccc2c(c1)c1ccc3c(c1n2C)C(=O)C=CC3=O | ? | -8% | 40µM* | 3% | · | 41µM* | 2 | 60% | 22µM*
COc1cc(CNc2ccc(N3CCCC3)cc2)ccc1OCc1ccccc1 | -1% | -6% | ? | -8% | -6% | 20% | · | · | ·
CC(/C=C1\SC(=S)N(c2ccc(C(=O)O)cc2)C1=O)=C\c1ccccc1 | 2% | -6% | 9% | -1% | · | 23µM* | -4 | 45µM* | 50µM*
Cc1cccc(N(C(=O)CCC(=O)Nc2cc(C)on2)C(C(=O)NC2CCCC2)c2ccccc2)c1 (configuration not stated) | 4% | -6% | 15%[57.1 µM] | 13%[0.0914 µM] | 1% | 45µM* | 3 | 3% | 20µM*
COc1ccc(NC(=O)c2c[nH]n3c(=O)cc(C4CCN(C(=O)OC(C)(C)C)CC4)nc23)cc1Cl | 3% | 1% | 13% | 2% | -22% | 41µM* | -5 | 32µM* | 20µM*
COc1ccc(NC(=O)c2cnn(-c3ccc(F)cc3F)c2C2CCN(C(=O)OC(C)(C)C)CC2)cc1Cl | · | -11% | 27% | 3% | · | -4% | · | · | ·
CCC(C)(C)NC(=O)C(c1ccc(C)o1)N(Cc1cccs1)C(=O)Cn1nnc2ccccc21 (configuration not stated) | 6% | ? | 12% | 3% | 2% | ? | -4 | -5% | 22µM*
O=C(COC(=O)c1ccc(F)c([N+](=O)[O-])c1)NC(=O)NCc1ccccc1 | · | · | ? | -4% | · | 46µM* | -8 | -14% | 28µM*
O=C1NC[C@H](Cc2ccccc2)N(C[C@H]2CCCN2C[C@H](Cc2ccccc2)N2C[C@H](Cc3ccccc3)N(CC3CCCCC3)C(=O)C2=O)C1=O | · | · | 21% | -5% | · | ? | 6 | -4% | ?
Cc1ccc2nccnc2c1 | · | · | ? | -11% | · | · | · | · | ·
CCOc1ccc(NC(=O)CN2C(=O)C(c3ccccc3)=NC23CCC(C)CC3)cc1 (configuration not stated) | · | -12% | 11% | -7% | · | 22µM* | 2 | 3% | 16µM*
C(=C1C=c2ccccc2=C1)c1ccc(N=Nc2ccc(C=C3C=c4ccccc4=C3)cc2)cc1 | · | · | 9% | -4% | · | · | · | · | ·
CCCCn1cc(S(=O)(=O)c2ccccc2)c(=O)c2cc(F)c(N3CCC(C)CC3)cc21 | · | ? | 9% | 19% | · | 8% | · | · | ·
